# Experimental data published in PubChem BioAssay.
# Activity calls are given as the source filed them. Unless noted, no rule for the calls is given here.
# How the values were obtained:
# [1] = A549 cell viability effects, profiling panel, calcein-AM fluorescence, 48 h, basal (AID 1162); settings: higher = more signal; also: test concentration not given here
# [2] = adipocyte viability effects, profiling panel, cell-based, 3T3-L1 adipocytes, calcein-AM fluorescence, 48 h, basal (AID 1163); settings: 3T3-L1 adipocytes viability, higher = more signal; also: test concentration not given here
# [3] = HepG2 cell viability effects, profiling panel, calcein-AM fluorescence, 48 h, basal (AID 1164); settings: higher = more signal; also: test concentration not given here
# [4] = MM1S cell viability effects, profiling panel, calcein-AM fluorescence, 48 h, basal (AID 1165); settings: higher = more signal;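 also: viability of MM1S multiple myeloma cells under basal unstimulated conditions; test concentration not given here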
# [5] = basal RPMI8226 viability, no added stimulus, profiling panel, cell-based, calcein-AM fluorescence, 48 h, PK04 Diversity Set (AID 1166); settings: RPMI8226 myeloma viability, higher = more signal;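 also: cells grown under basal conditions without added stimulus; test concentration not given here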
# [6] = basal HepG2 mitochondrial membrane potential changes, profiling panel, cell-based, JC-1 fluorescence, 24 h, 100 nL compound (AID 1167); settings: higher = more signal; also: test concentration not given here
# [7] = basal 3T3-L1 adipocyte mitochondrial potential changes, profiling panel, cell-based, JC-1 fluorescence, 3T3-L1 adipocytes, 24 h, 100 nL compound (AID 1168); settings: JC-1 mitochondrial fluorescence, higher = more signal, called active from +8 up or from −8 down; also: test concentration not given here
# [8] = basal RPMI8226 mitochondrial membrane potential changes, profiling panel, cell-based, JC-1 fluorescence, 24 h, 100 nL compound (AID 1169); settings: RPMI8226 myeloma, JC-1 mitochondrial potential fluorescence, higher = more signal; also: test concentration not given here
# [9] = basal MM1S mitochondrial membrane potential changes, profiling panel, cell-based, JC-1 fluorescence, 24 h, 100 nL compound (AID 1170); settings: higher = more signal; also: test concentration not given here
# [10] = A549 lung cancer cell viability effects, profiling panel, resazurin fluorescence, 24 h, PK04 Diversity Set (AID 1171); settings: higher = more signal, called active from +8 up or from −8 down; also: test concentration not given here
# [11] = HepG2 liver cancer cell viability effects, profiling panel, resazurin fluorescence, 24 h, PK04 Diversity Set (AID 1172); settings: higher = more signal; also: test concentration not given here
# [12] = basal S. cerevisiae growth modulation, no modifier, primary screen, OD600, strain BY4716, 24 h, basal condition (AID 1173); settings: OD600, 24 h, higher = more signal, called active from +8 up or from −8 down
# [13] = MM1S myeloma cell viability, profiling panel, resazurin fluorescence, basal, 24 h, PK04 Diversity Set (AID 1174); settings: higher = more signal, called active from +8 up or from −8 down;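 also: MM1S multiple myeloma cell line; test concentration not given here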
# [14] = target: Dihydroorotate dehydrogenase (quinone), mitochondrial (Plasmodium falciparum (isolate 3D7)) (UniProt Q08210); assay: PfDHODH enzyme inhibitors, primary screen, biochemical, C-terminal His tag, absorbance 600 nm (AID 1175); settings: DCIP absorbance 600 nm, higher = more signal, called active from +8 up or from −8 down;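 also: recombinant parasite enzyme with a five histidine tag at its C terminus; test concentration not given here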
# [15] = P. aeruginosa biofilm formation inhibitors, primary screen, strain PAO1, LB-PBS medium, absorbance 600 nm (AID 1176); also: test concentration not given here; settings: P. aeruginosa PAO1 growth/biofilm, A600, 12 h; higher = more signal
# [16] = S. cerevisiae RM11-1a growth modifiers, primary screen, strain RM11-1a, OD600, basal, 24 h (AID 1177); settings: OD600, 24 h, higher = more signal, called active from +8 up or from −8 down;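 also: cultures grown under basal conditions with no added stressor; test concentration not given here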
# [17] = E. coli acrAB mutant growth effects, primary screen, E. coli filamentation inducers, strain DRC39, OD650, 24 h (AID 1178); settings: higher = more signal, called active from +8 up or from −8 down;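 also: growth measured as culture turbidity by optical density at 650 nm; test concentration not given here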
# [18] = E. coli acrAB mutant growth effects, primary screen, E. coli filamentation inducers, strain DRC39, OD650, 48 h (AID 1179);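 also: screen aims at cell division blockers that make cells filament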; settings: E. coli DRC39 delta-acrAB growth, higher = more signal, called active from +8 up or from −8 down
# [19] = RPMI8226 myeloma cell viability, profiling panel, resazurin fluorescence, basal, 24 h, PK04 Diversity Set (AID 1180); settings: higher = more signal;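 also: RPMI8826 multiple myeloma cell line at 5000 cells per well; test concentration not given here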
# [20] = target: E3 ubiquitin-protein ligase XIAP (Homo sapiens) (UniProt P98170); assay: XIAP binders, primary screen, biophysical, small-molecule microarray, fluorescence 635 nm (AID 1181); settings: small-molecule microarray binding, higher = more signal;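 also: score merges 667 nm emission and signal to noise over triplicate slides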
# Chain of E3 ubiquitin-protein ligase XIAP (Homo sapiens) (P98170 whole entry, looked up): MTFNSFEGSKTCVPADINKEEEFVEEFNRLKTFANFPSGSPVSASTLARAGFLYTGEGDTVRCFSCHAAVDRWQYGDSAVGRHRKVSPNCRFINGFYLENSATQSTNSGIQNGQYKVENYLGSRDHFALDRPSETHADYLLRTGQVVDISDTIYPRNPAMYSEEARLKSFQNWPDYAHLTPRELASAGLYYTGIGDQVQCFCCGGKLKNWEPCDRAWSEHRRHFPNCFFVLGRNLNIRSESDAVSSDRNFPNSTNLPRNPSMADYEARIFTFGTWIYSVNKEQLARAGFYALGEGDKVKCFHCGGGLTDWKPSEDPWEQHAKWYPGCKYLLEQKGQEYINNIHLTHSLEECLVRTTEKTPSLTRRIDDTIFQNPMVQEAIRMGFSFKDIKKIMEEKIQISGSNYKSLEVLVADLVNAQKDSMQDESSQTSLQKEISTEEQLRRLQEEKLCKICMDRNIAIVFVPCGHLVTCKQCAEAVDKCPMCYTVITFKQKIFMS
# Chain of Dihydroorotate dehydrogenase (quinone), mitochondrial (Plasmodium falciparum (isolate 3D7)) (Q08210 whole entry, looked up): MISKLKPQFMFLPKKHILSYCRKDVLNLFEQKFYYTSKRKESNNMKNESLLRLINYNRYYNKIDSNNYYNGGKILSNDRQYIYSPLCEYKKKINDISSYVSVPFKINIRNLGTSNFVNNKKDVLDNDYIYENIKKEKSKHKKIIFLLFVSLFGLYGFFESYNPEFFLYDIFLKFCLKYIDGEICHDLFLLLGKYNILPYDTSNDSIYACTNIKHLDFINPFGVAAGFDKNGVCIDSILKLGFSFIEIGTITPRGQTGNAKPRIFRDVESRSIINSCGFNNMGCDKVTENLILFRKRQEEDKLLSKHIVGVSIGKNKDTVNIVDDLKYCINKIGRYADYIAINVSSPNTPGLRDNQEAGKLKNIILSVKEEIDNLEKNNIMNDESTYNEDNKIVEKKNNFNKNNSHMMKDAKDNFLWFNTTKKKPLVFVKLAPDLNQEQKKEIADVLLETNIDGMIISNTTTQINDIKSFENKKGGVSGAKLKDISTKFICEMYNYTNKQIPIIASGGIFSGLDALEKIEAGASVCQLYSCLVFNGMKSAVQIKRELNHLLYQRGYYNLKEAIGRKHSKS
SMILES,z-score [1],z-score [2],z-score [3],z-score [4],z-score [5],z-score [6],z-score [7],z-score [8],z-score [9],z-score [10],z-score [11],z-score [12],z-score [13],composite z-score [14],z-score [15],z-score [16],z-score [17],z-score [18],z-score [19],composite z-score [20]
C=CCC(OC(C)=O)[C@@H]1[C@@H](N(Cc2cccc3ccccc23)C(=O)Cc2ccc(OC)cc2)c2cc(OCCCO)ccc2N1C(=O)c1ccc2ccccc2n1 (stereo not given in full),-0.639,1.69,0.493,-1.27,-0.192,1.64,-0.0994 (inactive),0.106,0.306,0.679 (inactive),0.602,0.0243 (inactive),-0.415 (inactive),-0.175 (inactive),-0.145 (inactive),-0.212 (inactive),0.884 (inactive),0.284 (inactive),0.0309,0.343
COC(=O)C1=CC(CCCO)=CC(C2CC2)N(C)C=C1C(=O)OC (stereo not given),2.6,0.435,1.45,0.828,2.02,0.63,-0.757 (inactive),-0.225,-1.27,-0.951 (inactive),0.421,-0.589 (inactive),-0.463 (inactive),-1.43 (inactive),0.82 (inactive),-1.09 (inactive),1.04 (inactive),1.58 (inactive),-0.0242,0.0054
CCOC(=O)c1ccc(NC(=O)O[C@H]2[C@H](OC(=O)Nc3ccc4c(c3)OCO4)[C@@H](OC(=O)Nc3ccc4c(c3)OCO4)[C@@H](OC)O[C@@H]2CO)cc1,-0.742,0.558,-1.09,-1.05,-0.141,0.305,0.463 (inactive),-0.66,-0.979,-0.214 (inactive),-0.741,1.1 (inactive),-0.849 (inactive),0.0737 (inactive),2.08 (inactive),2.29 (inactive),1.04 (inactive),-0.0515 (inactive),-0.836,0.519
C=CC[C@]1(C(=O)NCCN2CCOCC2)N=C(c2ccc(OCCCO)cc2)O[C@H]1c1ccccc1CN=[N+]=[N-],0.779,0.885,0.187,0.81,-0.221,2.76,0.0141 (inactive),-1.08,-0.244,1.2 (inactive),0.735,-1.01 (inactive),0.33 (inactive),0.453 (inactive),-1.17 (inactive),0.724 (inactive),1.31 (inactive),0.351 (inactive),0.485,-0.209
O=C1N(Cc2ccccc2)Cc2ccccc2[C@@H]2OC(c3ccc(OCCCO)cc3)=N[C@]12CCS(=O)(=O)c1ccccc1,0.589,-1.46,0.151,-1.25,-1.08,-0.565,0.676 (inactive),-1.14,-0.156,0.403 (inactive),-0.121,0.691 (inactive),-0.772 (inactive),0.094 (inactive),1.91 (inactive),2.33 (inactive),0.153 (inactive),-0.286 (inactive),-0.849,-0.144
CC(C)N1CC=CC23O[C@@H]4C=CCOC(=O)[C@@H]4[C@H]2C(=O)N(CCCO)[C@@H]3C1=O (stereo not given in full),0.555,2.67,-1.01,0.34,-0.258,-0.4,0.253 (inactive),0.354,-1.5,0.108 (inactive),-0.128,-1.91 (inactive),1.34 (inactive),-0.201 (inactive),0.248 (inactive),-1.68 (inactive),-0.135 (inactive),0.2 (inactive),0.939,0.29
CC(C)(C)N1CC=CC23O[C@@H]4C=CCOC(=O)[C@@H]4[C@H]2C(=O)N(CCCCCCO)[C@@H]3C1=O (stereo not given in full),-0.127,-0.739,-0.165,1.53,0.0749,-0.403,0.567 (inactive),0.799,-0.112,-0.0435 (inactive),-0.303,-0.093 (inactive),0.448 (inactive),-0.817 (inactive),-0.608 (inactive),-0.957 (inactive),0.226 (inactive),0.254 (inactive),0.29,0.0385
COCCCNC(=O)[C@@]1(Cc2ccccc2CN=[N+]=[N-])N=C(c2ccc(OCCCO)cc2)O[C@H]1c1ccccc1,-1.15,0.759,-0.798,-2.93,-4.32,0.331,-0.00801 (inactive),-1.25,-0.69,0.385 (inactive),0.636,0.41 (inactive),-0.88 (inactive),1.22 (inactive),-0.317 (inactive),1.92 (inactive),1.28 (inactive),0.242 (inactive),-1.75,-0.052
COc1cccc(/C=C/C=O)c1,0.482,-0.132,0.844,-1.38,-0.803,1.04,0.532 (inactive),-0.109,-0.253,0.336 (inactive),0.445,-6.49 (inactive),-0.687 (inactive),-0.0136 (inactive),-0.131 (inactive),0.0721 (inactive),0.635 (inactive),0.403 (inactive),0.884,-0.0224
CCOC(=O)[C@H]1[C@@H]2C(=O)N3CCC[C@H]3[C@H](O[Si](C(C)C)(C(C)C)C(C)C)[C@H]2C=C2CCN(S(=O)(=O)c3ccc(C)cc3)C[C@H]21,0.487,0.302,-1.18,-2.91,-4.09,1.51,-0.603 (inactive),-1.06,-0.814,-0.742 (inactive),-1.01,0.212 (inactive),-1.84 (inactive),-0.627 (inactive),0.318 (inactive),-0.598 (inactive),-0.146 (inactive),-0.641 (inactive),-3.37,-0.148
CCOC(=O)C[C@H]1[C@H](OC(=O)c2cc3ccccc3oc2=O)[C@@H](NC(=O)c2ccc(-c3ccccc3)cc2)c2cc(OCCCO)ccc2N1C(=O)c1ccccc1,0.182,1.82,0.404,0.172,-0.841,1.27,-0.445 (inactive),-0.337,-0.595,-1.1 (inactive),-0.638,-1.79 (inactive),-0.005 (inactive),-2.74 (inactive),-0.329 (inactive),-0.272 (inactive),-0.466 (inactive),-0.878 (inactive),-0.24,0.164
CCOC(=O)C1=C[C@@H](c2ccccc2)N(S(=O)(=O)c2ccc(C)cc2)[C@H]1c1ccccc1Cl,-0.968,-0.426,0.0009,-0.938,-0.435,2.6,0.422 (inactive),1.01,0.38,1.09 (inactive),-0.695,2.1 (inactive),-0.898 (inactive),0.268 (inactive),0.244 (inactive),2.01 (inactive),-0.581 (inactive),-0.591 (inactive),-1.88,-0.136
COCCOC(=O)N1C(=O)[C@@]2(c3cc(C#CCCO)ccc31)[C@H](c1ccccc1OCCO)N1[C@H](c3ccccc3)[C@H](c3ccccc3)OC(=O)[C@H]1[C@@H]2C(=O)Nc1nc2ccccc2s1,0.148,-0.676,0.169,-1.11,-0.813,-3.28,-0.192 (inactive),-0.417,-0.998,0.854 (inactive),1.03,1.13 (inactive),-0.125 (inactive),-0.26 (inactive),2.51 (inactive),1.79 (inactive),-0.233 (inactive),-0.324 (inactive),-0.411,-0.115
CCOC(=O)C[C@H]1[C@H](OC(=O)c2ccccc2-c2ccccc2)[C@@H](NC(=O)C2CCCCC2)c2cc(OCCCO)ccc2N1C(=O)Cc1ccc(OC)cc1,0.544,0.744,0.43,-0.524,-0.593,0.908,-0.388 (inactive),-0.285,-0.663,0.361 (inactive),-0.18,0.0422 (inactive),-0.257 (inactive),0.0563 (inactive),0.0238 (inactive),-0.508 (inactive),-0.506 (inactive),-0.657 (inactive),-0.466,-0.159
Cc1ccc(S[C@]2(C(=O)O)CC(=O)N(C3Cc4ccccc4C3)[C@@H]2c2ccc(CO)cc2)cc1,-0.197,0.729,-0.574,-0.428,-2.56,0.125,-0.58 (inactive),0.522,0.353,-0.831 (inactive),-0.684,-0.528 (inactive),-0.444 (inactive),-1.03 (inactive),1.15 (inactive),-0.157 (inactive),-0.185 (inactive),-0.108 (inactive),-0.396,-0.205
CCCNC(=O)[C@@H]1c2ccccc2C(=O)N(C(C)C)[C@H]1c1ccc(CO)cc1,0.678,0.306,0.997,0.92,-0.34,1.81,1.82 (inactive),-0.119,-0.695,0.136 (inactive),0.321,0.121 (inactive),0.551 (inactive),-0.185 (inactive),0.127 (inactive),0.846 (inactive),0.313 (inactive),1.31 (inactive),0.497,-0.237
